PNC inhibitor – inhibitors of perinucleolar compartment assembly; PC3M PTB-GFP, PNC prevalence imaging, 16 h; hits give low values; activity change (PNC), negative = inhibition, % at 10 µM; hit rate 3.1% among 140,000; AID 2417;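 active = readout at or below -70, meaning at least 70% loss of cells showing the perinucleolar compartment, a nuclear body marking cancer cells; inconclusive = readout between -30 and a set limit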;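 note: plate controls were DMSO wells for no effect and camptothecin positive control wells for full effect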
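Read-out is percentage of cells bearing a perinucleolar compartment, from automated 20x imaging of fixed, Hoechst-stained PC3M PTB-GFP cells. Cells were seeded 4 h, then exposed 16 h to compound (23 nl of library stock) in duplicate plates.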
12-hLO inh – inhibitors of human 12-lipoxygenase (ALOX12); P18054; AID 1452; hit rate 0.12% among 150,000; purified 12-hLO, xylenol orange hydroperoxide absorbance; Potency, µM (highest dose often 57.1 µM), for the others: at the highest dose activity change, negative = inhibition, actives largely listed as inhibitors; note: potency is the fitted concentration of half-maximal effect; nearly all actives have a fitted effect of over 55% in size
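Purified human 12hLO (150 nM final) was preincubated with compounds for 15 min at room temperature in 25 mM Hepes pH 7.0, 0.01% Triton X-100, then reacted with 40 uM arachidonic acid for 30 min. Hydroperoxide was detected with ferrous iron/xylenol orange.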
IMPase cell inh – IMPase inhibition in cells; 120,000 tested, under 10 active; inhibition (IP1 accumulation), % at 46.1 µM; CHO-M1 cells, IP1 accumulation, HTRF TR-FRET ratio; active = well fitted curve in the direction sought with a large enough effect in the signal ratio, not every such curve was filed as active; inconclusive = small, poorly fitted or top-dose-only effect, or a change in a side signal; inactive = no such curve, though single readings can be large or run the other way; the % refers to the signal ratio;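 note: cells stimulated with carbachol in lithium chloride buffer; plate controls were DMSO basal wells for no effect and reference inhibitor wells for full effect; higher means more IMPase inhibition seen as more IP1 and lower FRET ratio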
Target sequence (P97697 whole entry, looked up): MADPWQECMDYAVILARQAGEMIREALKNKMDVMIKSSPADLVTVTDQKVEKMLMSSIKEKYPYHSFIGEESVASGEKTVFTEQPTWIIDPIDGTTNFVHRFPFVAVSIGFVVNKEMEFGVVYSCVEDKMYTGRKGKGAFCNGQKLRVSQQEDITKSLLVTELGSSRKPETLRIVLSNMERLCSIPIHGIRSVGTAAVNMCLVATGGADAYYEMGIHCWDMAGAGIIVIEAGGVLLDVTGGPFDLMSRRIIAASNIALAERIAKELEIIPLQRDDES
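CHO-M1, 2000 cells/well, cultured 16–30 h; cpd up to 46 uM; carbachol (50 uM solution, stimulation buffer w/ 50 mM LiCl, pH 7.4), 30 min 37C; IP-One TR-FRET, 10 min RT; Ex 320/Em 665, 620; Hill-fit AC50.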
HPGD block – inhibitors of human 15-hydroxyprostaglandin dehydrogenase (HPGD) | hit rate 4.3% among 150,000 | Potency, µM, for inactives: at the top dose activity change, negative = inhibition, actives largely listed as inhibitors | AID 894 | purified HPGD, NADH fluorescence kinetic, PGE2 substrate; active = well fitted inhibition curve with a large enough effect, not every such curve was filed as active; inconclusive = small, poorly fitted or top-dose-only effect, or another doubt; inactive = no such curve, though single readings can be large or run the other way; note: potency is the fitted concentration of half-maximal effect
Target sequence (P15428 whole entry, looked up): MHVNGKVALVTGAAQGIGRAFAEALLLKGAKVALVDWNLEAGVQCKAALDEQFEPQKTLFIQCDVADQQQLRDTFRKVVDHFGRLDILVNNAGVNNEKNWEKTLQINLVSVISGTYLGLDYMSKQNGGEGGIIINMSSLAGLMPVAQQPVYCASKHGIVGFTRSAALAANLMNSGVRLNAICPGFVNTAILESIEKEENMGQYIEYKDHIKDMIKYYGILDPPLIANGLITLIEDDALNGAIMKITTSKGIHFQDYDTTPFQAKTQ
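20 nM HPGD preincubated 15 min at room temperature with compound in 50 mM Tris-HCl pH 8, 0.01% Tween 20. Started with 1 mM NAD+ and 30 uM prostaglandin E2; NADH fluorescence (360/450 nm) read 5 times over 30-s intervals, last minus first.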
IMPase Li inh – IMPase inhibition in cells with lithium potentiation; Potency, µM (series often up to 59.4 µM), for the others: at the highest dose activity, negative = IMPase inhibition, most hits filed as inhibitors; hit rate 0.35% among 210,000; CHO-M1 cells, IP1 TR-FRET (IP-One), carbachol + lithium;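 note: IP1 builds up when IMPase is blocked and the TR-FRET signal falls; potency is the fitted concentration of half-maximal effect; plate controls were basal vehicle for no effect and high inhibitor control for full effect; nearly all actives have a fitted effect of over 50% in size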
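Lithium-sensitised IP1 accumulation assay; M1-expressing CHO cells treated 30 min at 37C with compound. Competitive antibody detection by time-resolved FRET followed a 10 min room-temperature lysis step.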
ALDH1A1 inh – ALDH1A1 (human) enzyme inhibition | Potency, µM (highest dose often 75.3 µM), inactives show at the highest dose activity, negative = inhibition, actives largely listed as inhibitors | AID 1030 | Purified ALDH1A1, NADH fluorescence, propionaldehyde substrate | hit rate 7.3% among 220,000; active = well fitted inhibition curve with a large enough effect, not every such curve was filed as active; inconclusive = small, poorly fitted or top-dose-only effect, or another doubt; inactive = no such curve, though single readings can be large or run the other way;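 note: potency is the fitted concentration of half-maximal effect; plate controls were no enzyme wells and a reference inhibitor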
An asterisk follows results filed as active; ? = inconclusive; / = not tested or not shown; [ ] = another dose, or the depositor's remark. Shown are actives, neighbours in structure and some others; about 11% of the full set was active somewhere. Unless noted, calls come from the whole dose curve; as a rule, active = well fitted curve in the direction sought with a large enough effect; inconclusive = small, poorly fitted or top-dose-only effect, or another doubt; inactive = no such curve, though single readings can be large; an effect the other way counts as inactive or inconclusive. Unless noted, % is set by controls: 0 for no effect and ±100 for the full control effect.

SMILES	PNC inhibitor	12-hLO inh	IMPase cell inh	HPGD block	IMPase Li inh	ALDH1A1 inh
Cc1cc(C)c(C#N)c(SCc2ccccc2C)n1	-21	-5%	/	-17%	5%	-10%
CCCCn1c(-c2csc(CC)c2)n[nH]c1=S	?	-19%	/	?	7%	?
CCCOc1ccc(C(=O)Nc2cccc(NC(=O)c3cccc(Cl)c3)c2)cc1	/	/	-7	/	/	/
Cn1nnnc1Sc1ccc([N+](=O)[O-])cc1Cl	/	/	/	/	0%	-2%
CC1(C)CC(=O)C(C=Nc2cccc(/N=C/C3=C(O)CC(C)(C)CC3=O)n2)=C(O)C1	24	-4%	1	-19%	1%[38.3 µM]	3.5µM*
Cc1nc2ccccc2nc1-c1ccc(N=[N+]([O-])c2ccc(-c3nc4ccccc4nc3C)cc2)cc1	/	3%[11.4 µM]	/	-1%	-6%	2%[13.5 µM]
O=C(CN1C(=O)CSc2ccccc21)NCCC1=CCCCC1	?	0%	-4	/	/	-14%
N#CCCn1cc(C=C(C#N)C#N)c(-c2ccc(-c3ccccc3)cc2)n1	10	-3%	/	?	-6%	?
O=C(Nc1ccc(Cl)cn1)c1cc(S(=O)(=O)N2CCCCC2)ccc1Cl	-16	0%	6	-13%	1%[38.3 µM]	28µM*
O=S(=O)(c1cccc(NC(=S)N2CCN(c3cccc(Cl)c3)CC2)c1)C(F)F	56	-10%	9	-9%	9%	?
COC(=O)c1ccc(C(NC(=O)OCc2ccccc2)/C(F)=C/[C@@H](C)C(=O)N(C)Cc2cccnc2)cc1 (some centres not stated)	/	-1%	/	-11%	6%	?
CCOC(=O)c1ccc(NC(=O)Nc2ccc(S(N)(=O)=O)cc2)cc1	-122*	2%	-1	-10%	1%[38.3 µM]	6%
COc1cccc([C@H](O)Cn2cc(-c3cccc(CON=C(C)C)c3)nn2)c1	/	/	/	/	/	-4%[13.5 µM]
C=CCNC(=O)c1c(Cl)cccc1Cl	-4	-1%	10	?	2%	?
N#C/C(=C\c1ccc(-c2ccccc2)o1)C(=O)Nn1cnnc1	52	-12%	7	16µM*	1%[38.3 µM]	-2%
CN(Cc1ccccc1)S(=O)(=O)c1ccc(NC(=S)NC(=O)C2CCCCC2)cc1	-7	?	?	-7%	8%	-3%
CCOC(=O)C1CCN(c2nc3ccccc3nc2C(C#N)C(=O)NCCc2ccccc2)CC1 (configuration not stated)	22	?	2	18µM*	16%[38.3 µM]	?
O=C(O)CC12CSc3[nH]c(=O)sc3C1c1ccccc1OC2=O (configuration not stated)	-84*	1%	1	?	20%[38.3 µM]	?
C=CCNc1sc(C(=O)c2cccs2)c(N)c1C#N	-119*	0%	3	-7%	?	?
COC(=O)[C@@H]1C[C@@]2(O)[C@@H](O)[C@@H](O)[C@@H](O)C[C@H]2N1Cc1cc(F)ccc1F	/	-11%	/	0%	-5%	?
Cc1noc(NS(=O)(=O)c2ccc(NC(=O)COc3ccc(Cl)cc3Cl)cc2)c1C	23	-21%	23	16µM*	16%[38.3 µM]	10%
Cc1cccc(OCCc2c(C)[nH]c(=S)[nH]c2=O)c1	/	/	/	/	6%	18µM*
C[C@@]12C[C@H](O)[C@@H]3[C@H](CCC4=CC(=O)CC[C@]43C)[C@H]1CC[C@@H]2c1csc(N)n1	/	3%[11.4 µM]	/	/	/	/
COc1ccc(OCCCC(=O)Nc2nccs2)cc1	/	/	/	/	/	-5%
O=C(CCc1nc2ccccc2[nH]c1=O)OCc1ccc(S(=O)(=O)N2CCOCC2)cc1	-15	-3%	-6	-25%	19%[38.3 µM]	?
SMILES	PNC inhibitor	12-hLO inh	IMPase cell inh	HPGD block	IMPase Li inh	ALDH1A1 inh
O=C1[C@@H]2[C@@H]3C[C@@H]([C@H]4ON=C(c5ccc(Cl)cc5)[C@@H]34)[C@@H]2C(=O)N1C1CCCCC1	?	-2%	-1	-11%	17%	9%
O=C(CCSc1ccccn1)c1ccccc1	/	/	/	/	26%	0.25µM*
CCN1C(=O)C(CC(=O)Nc2ccc(C)cc2C)Nc2cc(S(=O)(=O)N(C)C)ccc21 (configuration not stated)	/	/	/	/	-2%	28µM*
CC(=O)NCCNc1nc(-c2ccc(N(C)C)cc2)nc2ccccc12	/	-4%	/	-27%	14%	?
Cc1noc(C)c1CSc1ccccc1C(=O)N1CCN(c2ccccc2)CC1	-100*	0%	14	-14%	22%	?
COC(=O)[C@H](N)Cc1ccc(Cl)cc1	/	-3%	0	/	/	/
COc1ccc(N2C(=O)CC(N3CCCCC3)C2=O)cc1 (configuration not stated)	/	/	/	/	8%	18µM*
O=c1[nH]c(=O)n([C@@H]2C[C@H](O)[C@H](CO)O2)cc1C(F)(F)F	/	-6%[25.6 µM]	2[20.6 µM]	-8%	5%	5%[20.9 µM]
Cc1sc(NC(=S)NC(=O)C(C)(C)C)c(C(N)=O)c1C	14	-4%	4	?	-2%[38.3 µM]	7.9µM*
COc1ccc(N(C(=O)c2ccccc2)S(=O)(=O)c2ccc3c(c2)n(C)c(=O)n3C)cc1	/	/	2	/	/	/
Cc1nnc(SCc2ccc(C(=O)O)cc2)s1	-17	-6%	1	-13%	36%[38.3 µM]	10%
Cc1ccc(N=C2NC(=O)c3cc([N+](=O)[O-])ccc32)cc1	58	2%	?	-1%	13µM*	3%
O=c1c(N2CCOCC2)nsnc1N1CCOCC1	?	-7%	9	/	/	25µM*
CC1CCc2nc(NC(=O)Cc3cccs3)sc2C1 (configuration not stated)	?	-8%	3	-24%	25%[38.3 µM]	20µM*
OC[C@H]1NC[C@H](O)[C@@H](O)[C@H]1O	/	6%	-2	-11%	2%	-13%
CC(=O)N1CC[C@H]2CC(=O)CC[C@@]21C	/	5%[0.00818 µM]	/	-5%	7%	3%[120 µM]
O=C1C=CC(=O)C(C2=C3C(=O)N(CCc4ccccc4)CC(=O)N3CCC2)=C1	49	-8%	/	1.6µM*	27%	2.2µM*
COc1cccc(-n2c(SCC(N)=O)nc3c([nH]c4ccccc43)c2=O)c1	0	-3%	-8	-13%	1%[38.3 µM]	?
Cc1cc(=O)[nH]c(SCc2cccc(Br)c2)n1	12	-9%	3	14µM*	14%[38.3 µM]	-8%
CC1=NOC(=O)/C1=C\c1ccc(-c2ccc(Cl)c(C(=O)O)c2)o1	/	/	/	/	-2%	0.89µM*

Source: PubChem (National Center for Advancing Translational Sciences (NCATS))
